Measured values published in ChEMBL document CHEMBL3433997, “St. Jude Leishmania screening dataset” (2016).
Values joined by “and” are separate entries in the source; they are usually repeats but may differ in a detail not shown here. Equal entries are not always repeated.

Tests used:
Type in all cases: functional
[1] = target: Solute carrier family 2, facilitated glucose transporter member 1 (Homo sapiens) (UniProt P11166); assay: ST_JUDE_LEISH: Cytotoxicity at 2uM final concentration against transgenic Leishmania Mexicana promastigotes LmGLUT1 that are glucose transport deficient and complemented with the human glucose transporter GLUT1. Activity is measured by DNA content using SYBR green in vitro
[2] = target: Hexose transporter 1 (Plasmodium falciparum) (UniProt O97467); assay: ST_JUDE_LEISH: Cytotoxicity at 2uM final concentration against transgenic Leishmania Mexicana promastigotes LmPfHT that are glucose transport deficient and complemented with the Plasmodium falciparum hexose transporter. Activity is measured by DNA content using SYBR green in vitro
[3] = target: Glucose transporter (Leishmania mexicana) (UniProt O61059); assay: ST_JUDE_LEISH: Cytotoxicity at 2uM final concentration against transgenic Leishmania Mexicana promastigotes LmGT2 that are glucose transport deficient and complemented with the L. Mexicana glucose transporter 2. Activity is measured by DNA content using SYBR green in vitro

Solute carrier family 2, facilitated glucose transporter member 1 (Homo sapiens), sequence (P11166 whole entry): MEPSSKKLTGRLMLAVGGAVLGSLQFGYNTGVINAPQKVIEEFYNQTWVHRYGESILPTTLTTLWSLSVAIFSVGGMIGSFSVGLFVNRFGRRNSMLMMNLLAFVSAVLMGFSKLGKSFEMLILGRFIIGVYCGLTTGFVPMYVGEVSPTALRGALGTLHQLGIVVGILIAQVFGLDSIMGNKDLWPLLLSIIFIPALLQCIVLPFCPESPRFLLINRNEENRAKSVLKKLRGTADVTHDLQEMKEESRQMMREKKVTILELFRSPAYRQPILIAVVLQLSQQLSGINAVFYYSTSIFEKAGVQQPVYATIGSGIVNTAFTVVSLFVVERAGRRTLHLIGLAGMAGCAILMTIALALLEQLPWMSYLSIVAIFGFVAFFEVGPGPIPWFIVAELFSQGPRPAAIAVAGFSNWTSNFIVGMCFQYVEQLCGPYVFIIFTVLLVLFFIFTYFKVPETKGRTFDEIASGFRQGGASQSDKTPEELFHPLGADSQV

Row | SMILES | inhibition [1] | inhibition [2] | inhibition [3]
1 | CC[C@H]1CN2CC[C@@H]1C[C@H]2[C@H](O)c1cc(N2CCC(O)(c3ccc(Cl)cc3)CC2)nc2ccc(OC)cc12 | 6.73% | 1.34% | 2.62%
2 | Oc1ccc(Cl)cc1CN1CCC(CCOC(c2ccccc2)c2ccc(Cl)cc2)CC1 (stereo unspecified) | 46.7% | 25.3% | 5.18%
3 | COc1cc(CC(C)NCC(O)c2cccc(C(F)(F)F)c2)ccc1OCc1ccccc1 (stereo unspecified) | 4.94% | 4.6% | 3.99%
4 | CC[C@H]1CN2CC[C@H]1C[C@H]2[C@H](O)c1cc(/C=C/c2ccccc2)nc2ccc(OC)cc12 | 0.9% | -0.83% | -0.2%
5 | COc1nc(N)ncc1C(=O)NC1CN2CCC1CC2 (stereo unspecified) | 7.43% | 6.98% | 7.08%
6 | O=C(Nc1cc(C(F)(F)F)cc(C(F)(F)F)c1)c1cc(Cl)ccc1O | 7.09% | 7.96% | 8.03%
7 | O=C(Nc1ccc(Oc2ccccc2)cc1)NC1CCC(CN2CCC(c3c[nH]c4ccccc34)CC2)CC1 (stereo unspecified) | 1.21% | 0.51% | -0.05%
8 | O=C(C=C1c2ccccc2-c2ccccc21)NC1CCC(CN2CCC(c3c[nH]c4ccccc34)CC2)CC1 (stereo unspecified) | 0.2% and -2.16% | 0.36% and -1.31% | -0.17% and -1.28%
9 | Cc1[nH]c2ccccc2c1C1=CCN(CCCCCC23CCCc4cccc(c42)NC3=O)CC1 (stereo unspecified) | 2.18% | 2.47% | 3.51%
10 | O=C(NC1CCC(CN2CCC(c3c[nH]c4ccccc34)CC2)CC1)c1cc(-c2ccccc2)c(C(F)(F)F)s1 (stereo unspecified) | 11.2% | 14.7% | 6.95%
11 | O=C(Cc1cc(=O)oc2cc(O)ccc12)N1CCC(CN2CCC(c3c[nH]c4ccccc34)CC2)CC1 | 4.12% | 5.46% | 5%
12 | CC[C@H]1CN2CC[C@H]1C[C@H]2[C@H](O)c1cc(-c2ccc(SC)cc2)nc2ccc(OC)cc12 | 4.44% | 4.13% | 7.64%
13 | C=C[C@H]1CN2CC[C@H]1C[C@@H]2[C@@H](O)c1ccnc2ccccc12 | -1.24% | 1.12% | 0.13%
14 | C#CCN1CCC2=C(C1)c1c(O)cc(C(C)CCCc3ccc(F)cc3)cc1OC2(C)C (stereo unspecified) | 1.13% | 0.61% | 0.09%
15 | COc1ccc(OC)c(C=CC(=O)NC2CCC(CN3CCC(c4c[nH]c5ccccc45)CC3)CC2)c1 (stereo unspecified) | -2.94% | -0.24% | -0.07%
16 | COC(=O)CN(C(=O)/C=C/c1ccc(Cl)c(Cl)c1)C1CCC(CN2CCC(c3c[nH]c4ccccc34)CC2)CC1 (stereo unspecified) | 1.07% | 4.03% | 2.24%

Row | SMILES | inhibition [1] | inhibition [2] | inhibition [3]
17 | O=C(CCc1ccc(Cl)cc1Cl)NC1CCC(CN2CCC(c3c[nH]c4ccccc34)CC2)CC1 (stereo unspecified) | 1.11% and 15.9% | -0.14% and 8.88% | -2.05% and 8.96%
18 | CC(=O)N(Cc1ccccc1-c1cccc(CNCc2ccc3c(c2)OCO3)c1)C1CCN(Cc2ccccc2)CC1 | 3.8% | 5.58% | 3.79%
19 | COc1ccccc1CNCC(O)c1cc(C(F)(F)F)ccc1C(F)(F)F (stereo unspecified) | 0.84% | 0.58% | 1.6%
20 | C/C=C1\CN2CC[C@H]1C[C@H]2[C@H](O)c1ccnc2ccc(OC)cc12 | 10% and 3.4% | 9.89% and 3.71% | 9.9% and 2.84%
21 | CC(Cc1ccc(NC(=O)[C@H](C)NCCc2cccc(Cl)c2)cc1)NCCc1cccc(Cl)c1 (stereo partly specified) | 2.86% | 0.1% | 0.22%
22 | COC(=O)c1ccc(CC(C)NCC(O)c2cccc(C(F)(F)F)c2)c(Cl)c1 (stereo unspecified) | 2.55% | 2.18% | 3.39%
23 | COC(=O)c1ccc(CC(C)NCC(O)c2ccc(Cl)c(Cl)c2)cc1 (stereo unspecified) | 6.46% | 3.9% | 5.96%
24 | Cc1ccc(CC(C)NCC(O)c2cccc([N+](=O)[O-])c2)cc1 (stereo unspecified) | 0.3% | -0.33% | 1.06%
25 | Cc1ccc(CC(C)NCC(O)c2cccc(C#N)c2)cc1 (stereo unspecified) | 9.34% | 13.4% | 9.79%
26 | COc1ccc(CN2CCN(CCOC(c3ccc(F)cc3)c3ccc(F)cc3)CC2)c(O)c1 | 6.6% | 3.26% | 2.85%
27 | CC[C@H]1CN2CC[C@H]1C[C@H]2[C@H](O)c1cc(-c2ccccc2F)nc2ccc(OC)cc12 | 0.68% | 1.58% | 0.34%
28 | CC(Cc1ccc(CSC(C)C)cc1)NCC(O)c1cccc(Cl)c1 (stereo unspecified) | 3.54% | 3.54% | 3.37%
29 | COCCNCc1cccc(-c2ccc(CN(C(=O)NC3CCCCC3)C3CCN(Cc4ccccc4)CC3)cc2)c1 | 7.28% | 3.57% | 2.09%
30 | CCCCn1c(C)c(C(=O)OCC)c2cc(OC(C)=O)c(Br)cc21 | 1.92% | 1.76% | 3.29%
31 | O=C(NC1CCC(CN2CCC(c3c[nH]c4ccccc34)CC2)CC1)C1(O)c2ccccc2-c2ccccc21 (stereo unspecified) | 1.4% | 2.05% | 2.03%
32 | Cc1ccc(CC(C)NCC(O)c2cccc(Br)c2)cc1 (stereo unspecified) | 1.02% | -0.15% | 1.21%
